According to PubChem BioAssay (EPA / NIEHS):
Where “and” joins values, the source holds several entries; their conditions need not be identical. Equal values may be shown once. A structure can be active in one record and inactive in another. Calls of active or inactive are those of the source. How the source made its calls: active means hit-call score of the fitted dose curve at least 0.9, where 1 is the maximum; inactive means score below 0.9.

assay: ATG_AP_2_CIS: Attagene CIS-FACTORIAL HepG2 Assay for human Activator Protein 2 (AP-2) (AID 2282932); conditions: HepG2 AP-2 cis-reporter, Attagene transcription factor profiling; AC50: actives raise or lower the signal unless noted; outcome: actives raise or lower the signal unless noted
Outline: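 Bidirectional curve fitting against DMSO was applied to reporter mRNA signals from HepG2 cells 24 h after dosing. Cis-promoter reporter units, transiently transfected, were read by RT-PCR plus capillary electrophoresis.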

Which outcome does the source give for `FC(F)(F)C(F)(F)C(F)(F)C(F)(F)I` here?
Its outcome is “inactive”.

For `CCCCCCOC(=O)c1ccc(O)cc1`, which AC50 is on record?
The AC50 was 54.9 µM (active).

Which outcome does the source give for `Nc1ccc(O)c(C(=O)O)c1` here?
The outcome was “inactive”.

Which outcome does the source give for `CC(C)(O)C(=O)c1ccccc1` here?
Its outcome is “inactive”.

Which outcome does the source give for `CC1CCC(C(=O)O)CC1` (stereo unspecified) here?
Its outcome is “inactive”.

With `O=C(Nc1ccc(Cl)c(Cl)c1)c1cc(Cl)cc(Cl)c1O` as the compound, how does the AC50 read?
The AC50 was 2.07 µM (active).

With `Cc1ccc(C(=O)c2ccccc2)cc1` as the compound, how does the outcome read?
Its outcome is “inactive”.

With `CCCCCCCCCC=CCC1CC(=O)OC1=O` (stereo unspecified) as the compound, how does the outcome read?
The outcome was “inactive”.

With `CCO[Si](C)(C)OCC` as the compound, how does the outcome read?
Its outcome is “inactive”.

For `CC(=O)Nc1ccc(S(N)(=O)=O)cc1`, which outcome is on record?
Its outcome is “inactive”.

Which outcome does the source give for `COc1cccc(O)c1` here?
The outcome was “inactive”.

Which outcome does the source give for `Cn1sccc1=O` here?
The outcome was “inactive”.

For `c1ccc2c(c1)CCC2`, which outcome is on record?
Its outcome is “inactive”.

With `Cc1ccccc1C(OCCN(C)C)c1ccccc1` (stereo unspecified) as the compound, how does the outcome read?
Its outcome is “inactive”.

Which outcome does the source give for `O=C(O)C(=O)O` here?
Its outcome is “inactive”.

With `O=C1OC(=O)C(F)(F)C1(F)F` as the compound, how does the outcome read?
The outcome was “inactive”.

For `CCCCCCCCCCCC`, which outcome is on record?
Its outcome is “inactive”.

assay: ATG_BRE_CIS: Attagene CIS-FACTORIAL HepG2 Assay for human Bone Morphogenetic Protein (BMP) Response Element (BRE) (AID 2282933); conditions: HepG2 BMP response element reporter, Attagene transcription factor profiling; actives raise or lower the signal
Outline: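 Fluorescence-labelled reporter cDNA fragments, separated by capillary electrophoresis, gave the signal for this component of a 52-readout multiplex. HepG2 cells were transfected, exposed to chemicals for 24 h, and compared with DMSO using bidirectional fitting.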

For `CCCCCCCC(OC)OC`, which outcome is on record?
Its outcome is “inactive”.

With `Cc1cc(C(=C2C=CC(=Nc3ccc(S(=O)(=O)O)cc3)C=C2)c2ccc(Nc3ccc(S(=O)(=O)O)cc3)cc2)cc(S(=O)(=O)O)c1N` as the compound, how does the outcome read?
Its outcome is “inactive”.

Which outcome does the source give for `Clc1ccc(Nc2nnc(Cc3ccncc3)c3ccccc23)cc1` here?
The outcome was “inactive”.

For `Cc1ccc2ccc3ccc(C)cc3c2c1`, which outcome is on record?
The outcome was “inactive”.

With `OCC1CCC(CO)CC1` (stereo unspecified) as the compound, how does the outcome read?
The outcome was “inactive”.

With `O=S(=O)(O)c1ccccc1` as the compound, how does the outcome read?
The outcome was “inactive”.

For `CCOC=O`, which outcome is on record?
The outcome was “inactive”.

With `OCCN1CN(CCO)CN(CCO)C1` as the compound, how does the outcome read?
The outcome was “inactive”.

Which results are given for `O=C1OC2(c3ccccc31)c1cc(I)c(O)c(I)c1Oc1c2cc(I)c(O)c1I`?
AC50: 88.1 µM (active) and 82.7 µM (active); outcome: inactive

With `O=c1cc(-c2ccccc2)oc2ccc3ccccc3c12` as the compound, how does the outcome read?
Its outcome is “inactive”.

With `O=C1Cc2ccccc2N1c1c(Cl)cccc1Cl` as the compound, how does the AC50 read?
The AC50 was 100 µM (active).

For `Oc1ccc(Cc2ccccc2O)cc1`, which outcome is on record?
The outcome was “inactive”.

Which outcome does the source give for `Oc1c(Cl)ccc(Cl)c1Cl` here?
The outcome was “inactive”.

With `C=CCOCC(CO)(CO)CO` as the compound, how does the outcome read?
The outcome was “inactive”.

Which outcome does the source give for `C=CC(C)(CCC=C(C)C)OC(C)=O` (stereo unspecified) here?
The outcome was “inactive”.

For `c1cnc2c(c1)ccc1cccnc12`, which outcome is on record?
The outcome was “inactive”.

With `O=C(F)C(F)(F)C(F)(F)C(F)(F)C(=O)F` as the compound, how does the outcome read?
Its outcome is “inactive”.

With `c1cc2cccc3c4cccc5cccc(c(c1)c23)c54` as the compound, how does the outcome read?
The outcome was “inactive”.

For `O=P(O)(O)CCC(F)(F)C(F)(F)C(F)(F)C(F)(F)C(F)(F)C(F)(F)F`, which outcome is on record?
Its outcome is “inactive”.

With `FC(F)(F)C(F)(F)C(F)(F)C(F)(F)I` as the compound, how does the outcome read?
Its outcome is “inactive”.

With `CCCCCCOC(=O)c1ccc(O)cc1` as the compound, how does the outcome read?
Its outcome is “inactive”.

For `Nc1ccc(O)c(C(=O)O)c1`, which outcome is on record?
The outcome was “inactive”.

With `CC(C)(O)C(=O)c1ccccc1` as the compound, how does the outcome read?
Its outcome is “inactive”.

With `CC1CCC(C(=O)O)CC1` (stereo unspecified) as the compound, how does the outcome read?
Its outcome is “inactive”.

With `O=C(Nc1ccc(Cl)c(Cl)c1)c1cc(Cl)cc(Cl)c1O` as the compound, how does the AC50 read?
The AC50 was 0.695 µM (active).

For `Cc1ccc(C(=O)c2ccccc2)cc1`, which outcome is on record?
Its outcome is “inactive”.

For `CCCCCCCCCC=CCC1CC(=O)OC1=O` (stereo unspecified), which outcome is on record?
Its outcome is “inactive”.

Which outcome does the source give for `CCO[Si](C)(C)OCC` here?
The outcome was “inactive”.

For `CC(=O)Nc1ccc(S(N)(=O)=O)cc1`, which outcome is on record?
Its outcome is “inactive”.

With `COc1cccc(O)c1` as the compound, how does the outcome read?
Its outcome is “inactive”.

With `Cn1sccc1=O` as the compound, how does the AC50 read?
The AC50 was 34.7 µM (active).

Which outcome does the source give for `c1ccc2c(c1)CCC2` here?
The outcome was “inactive”.

With `Cc1ccccc1C(OCCN(C)C)c1ccccc1` (stereo unspecified) as the compound, how does the outcome read?
The outcome was “inactive”.

For `CC1=NN(c2ccccc2)C(=O)C1`, which outcome is on record?
The outcome was “inactive”.

With `O=C(O)C(=O)O` as the compound, how does the outcome read?
The outcome was “inactive”.

For `CCOC(C)=O`, which outcome is on record?
The outcome was “inactive”.

With `O=C1OC(=O)C(F)(F)C1(F)F` as the compound, how does the outcome read?
Its outcome is “inactive”.

Which outcome does the source give for `CCCCCCCCCCCC` here?
The outcome was “inactive”.
